Assay [1] can be described thus: antimalarial activity against Dd2 strain (AID 2302;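 active means growth inhibition above 50% at the single 2 µM test dose, taken to imply half-maximal potency below 2 µM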;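 further: 0% = DMSO untreated growth and 100% = chloroquine plus artemisinin killed control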). As to conditions: P. falciparum Dd2 in RBCs, LDH growth readout, 72 h; at 2 µM; active compounds read high.
Assay [2] in a line: human hepatoma cell viability loss – ATP luminescence, cytotoxicity control for P. falciparum antimalarial project, primary screen (AID 2303;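 active means inhibition above 50%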;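 further: 0% = DMSO wells and 100% = digitonin-killed cells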). As to conditions: HepG2 viability, 24-48 h, at 10 µM, active compounds read high.
In assay [3] the target is L-lactate dehydrogenase (Plasmodium falciparum (isolate CDC / Honduras)) (UniProt Q27743). Briefly: PfLDH activity inhibition – cell lysate, 3D7 strain, counter-screen for P. falciparum growth inhibition project (AID 2304).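 Further: 0% = vehicle and 100% = reference inhibitor.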 As to conditions: P. falciparum 3D7 crude extract, LDH APAD/NBT absorbance; at 2 µM; active compounds read high. For orientation: Counterscreens check selectivity or assay interference.

The nature of assay [4]: inhibition of 3D7 malaria parasite growth – strain 3D7 (AID 2306).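 Further: 0% = DMSO wells and 100% = chloroquine plus artemisinin control wells.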 As to conditions: P. falciparum 3D7 erythrocytic growth, LDH absorbance, 72 h; at 2 µM; active compounds read high.
Assay [5] addresses Calcium-dependent protein kinase 1 (Plasmodium falciparum (isolate 3D7)) (UniProt P62344). Briefly: PfCDPK1 kinase inhibitors, biochemical, TCAMS library (AID 1159585; cut-off not given, nearly all actives have IC50 up to about 0.98 µM;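 further: inhibitors leave more ATP so luminescence rises with inhibition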). As to conditions: recombinant PfCDPK1, Kinase-Glo ATP depletion luminescence. (Kinase-Glo measures the ATP left after a reaction by luminescence.)
The target of assay [6] is Plasmodium falciparum protein kinase 6 (PK6, PF3D7_1337100) (UniProt Q8IDW1). Kind of assay: PfPK6 kinase inhibitors, biochemical, TCAMS library (AID 1159586). As to conditions: recombinant PfPK6, Kinase-Glo ATP depletion luminescence.
The target of assay [7] is Protein kinase 7 (PK7), Plasmodium falciparum 3D7 (PF3D7_0213400) (UniProt Q7YTF7). Kind of assay: inhibition of Plasmodium PK7 catalytic activity – biochemical, TCAMS antimalarial set, Kinase-Glo luminescence (AID 1159587). As to conditions: recombinant PfPK7, Kinase-Glo ATP depletion luminescence.
Assay [8] concerns the target Calcium-dependent protein kinase 4 (Plasmodium falciparum (isolate 3D7)) (UniProt Q8IBS5). Briefly: PfCDPK4 kinase inhibitors, biochemical, TCAMS library (AID 1159588; cut-off not given, nearly all actives have IC50 up to about 0.91 µM). As to conditions: recombinant PfCDPK4, Kinase-Glo ATP depletion luminescence.

Usually inhibition stands for the relative decrease from the control value, in per cent.

Values joined by “and” are separate entries in the source; they are usually repeats but may differ in a detail not shown here. Equal values may be shown once. A number with no mark means an inactive call. For part of these data: Measured potencies and affinities stand elsewhere. Active and inactive are the calls of the source. Unless noted, how the calls were made is not given here.

Sequence of Calcium-dependent protein kinase 4 (Plasmodium falciparum (isolate 3D7)) (Q8IBS5 whole entry, looked up): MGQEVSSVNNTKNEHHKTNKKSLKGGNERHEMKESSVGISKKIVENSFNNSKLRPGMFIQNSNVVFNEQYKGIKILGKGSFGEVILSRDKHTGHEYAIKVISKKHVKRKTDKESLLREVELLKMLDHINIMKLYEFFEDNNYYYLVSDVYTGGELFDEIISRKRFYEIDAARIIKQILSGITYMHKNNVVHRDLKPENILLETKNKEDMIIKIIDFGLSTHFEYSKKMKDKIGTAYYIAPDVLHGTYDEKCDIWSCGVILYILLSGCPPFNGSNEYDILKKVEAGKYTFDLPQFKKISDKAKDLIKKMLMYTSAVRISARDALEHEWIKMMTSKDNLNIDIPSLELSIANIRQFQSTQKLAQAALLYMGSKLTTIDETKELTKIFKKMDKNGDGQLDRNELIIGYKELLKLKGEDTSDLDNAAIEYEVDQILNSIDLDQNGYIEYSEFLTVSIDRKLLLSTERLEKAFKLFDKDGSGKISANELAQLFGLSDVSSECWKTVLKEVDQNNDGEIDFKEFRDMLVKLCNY
Sequence of Protein kinase 7 (PK7), Plasmodium falciparum 3D7 (PF3D7_0213400) (Q7YTF7 1-343): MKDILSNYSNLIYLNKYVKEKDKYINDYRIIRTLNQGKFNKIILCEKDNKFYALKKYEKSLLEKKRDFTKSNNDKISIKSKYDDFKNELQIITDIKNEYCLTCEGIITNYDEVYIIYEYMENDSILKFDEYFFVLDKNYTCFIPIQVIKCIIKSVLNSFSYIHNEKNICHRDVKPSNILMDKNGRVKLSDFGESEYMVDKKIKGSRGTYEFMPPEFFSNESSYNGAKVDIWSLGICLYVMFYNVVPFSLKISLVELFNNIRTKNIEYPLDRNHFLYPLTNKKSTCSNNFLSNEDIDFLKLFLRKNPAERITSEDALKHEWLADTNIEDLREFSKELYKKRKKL
Sequence of Plasmodium falciparum protein kinase 6 (PK6, PF3D7_1337100) (Q8IDW1 1-305): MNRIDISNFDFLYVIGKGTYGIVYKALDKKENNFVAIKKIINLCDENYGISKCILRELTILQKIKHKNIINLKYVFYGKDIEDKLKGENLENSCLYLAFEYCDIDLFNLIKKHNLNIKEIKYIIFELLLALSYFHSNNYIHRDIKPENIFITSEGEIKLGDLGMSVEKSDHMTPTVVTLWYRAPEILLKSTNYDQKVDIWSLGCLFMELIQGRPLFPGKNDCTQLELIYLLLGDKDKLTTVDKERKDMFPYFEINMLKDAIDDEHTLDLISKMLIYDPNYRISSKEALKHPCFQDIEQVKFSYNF
Sequence of L-lactate dehydrogenase (Plasmodium falciparum (isolate CDC / Honduras)) (Q27743 whole entry, looked up): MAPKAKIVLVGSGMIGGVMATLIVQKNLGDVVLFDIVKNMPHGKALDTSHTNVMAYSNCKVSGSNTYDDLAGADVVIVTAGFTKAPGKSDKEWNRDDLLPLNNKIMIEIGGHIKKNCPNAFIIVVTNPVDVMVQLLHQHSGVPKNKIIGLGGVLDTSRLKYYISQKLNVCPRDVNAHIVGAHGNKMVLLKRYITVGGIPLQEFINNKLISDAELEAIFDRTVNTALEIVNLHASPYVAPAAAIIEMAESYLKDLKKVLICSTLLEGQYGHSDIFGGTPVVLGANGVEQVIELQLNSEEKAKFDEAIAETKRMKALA
Sequence of Calcium-dependent protein kinase 1 (Plasmodium falciparum (isolate 3D7)) (P62344 whole entry, looked up): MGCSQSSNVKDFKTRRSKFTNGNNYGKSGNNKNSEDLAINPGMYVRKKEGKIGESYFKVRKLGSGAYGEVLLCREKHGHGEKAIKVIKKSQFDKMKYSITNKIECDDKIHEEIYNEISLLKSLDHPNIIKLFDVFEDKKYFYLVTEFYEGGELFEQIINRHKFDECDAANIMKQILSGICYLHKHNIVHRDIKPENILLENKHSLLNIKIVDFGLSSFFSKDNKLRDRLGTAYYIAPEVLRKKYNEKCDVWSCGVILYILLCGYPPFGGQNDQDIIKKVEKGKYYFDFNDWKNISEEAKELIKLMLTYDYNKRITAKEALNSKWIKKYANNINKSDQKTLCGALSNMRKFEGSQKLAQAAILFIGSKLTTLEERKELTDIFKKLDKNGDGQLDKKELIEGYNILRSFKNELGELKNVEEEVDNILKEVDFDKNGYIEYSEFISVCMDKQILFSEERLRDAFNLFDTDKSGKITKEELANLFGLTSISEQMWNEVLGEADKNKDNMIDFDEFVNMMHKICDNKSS

Turning to `Cc1sc2ccc(Cl)cc2c1S(=O)(=O)Nc1ccc2nccc(N3C[C@@H](C)N[C@@H](C)C3)c2c1`, the growth inhibition in assay [1] and in assay [4] was 100% (active) in each case. Further, the inhibition in assay [2] is 17%; in assay [3] it was 0%. The result in assay [5], in assay [6], in assay [7] and in assay [8] was inactive.
Turning to `COc1ccc(-c2ccc(S(=O)(=O)Nc3cc4c(cc3OC(C)C)CCN(C)CC4)cc2)cc1`, the growth inhibition in assay [1] was 2%; in assay [4], 98% (active). The inhibition was 16% in assay [2] and -4% in assay [3]. The outcome in assay [5], in assay [6], in assay [7] and in assay [8] was inactive.
As for `O=C(NC(Nc1ccc([N+](=O)[O-])cc1)C(Cl)(Cl)Cl)c1cccc(Cl)c1` (centres undefined), the growth inhibition in assay [1] is 17%; in assay [4], 92% (active). For the same compound, the inhibition in assay [2] is -2%; in assay [3] it was 0%. The outcome in assay [5], in assay [6], in assay [7] and in assay [8] was inactive.
Consider `O=C(NC1CCN(Cc2ccccc2)CC1)c1ccc(-c2nc3cc(F)c(F)cc3[nH]2)s1`, for which the figures for the growth inhibition in assay [1] and in assay [4] were 97% (active) and 101% (active), respectively. Further, the inhibition in assay [2] is 6%; in assay [3], 1%. The result in assay [5], in assay [6], in assay [7] and in assay [8] was inactive.
As to `CCC1CN2CCc3c([nH]c4ccccc34)[C@@H]2C[C@@H]1CC1NCCc2cc(OC)c(OC)cc21` (some centres undefined), the growth inhibition is 67% (active) and 83% (active) in assay [1]; 100% (active) in assay [4]. Further, the inhibition in assay [2] is 33% and 26%; in assay [3] it was 3% and 1%. In addition, the result in assay [5], in assay [6], in assay [7] and in assay [8] was inactive.
As to `COc1ccccc1N1CCN(Cc2cc(C(C)C)c(C)cc2O)CC1`, the figures for the growth inhibition in assay [1] and in assay [4] were 98% (active) and 97% (active), respectively. Besides, the inhibition is 7% in assay [2] and 2% in assay [3]. In addition, the result in assay [5], in assay [6], in assay [7] and in assay [8] was inactive.
In the case of `CCN(CC(C)O)C(=O)c1ccc(-c2ccc(-c3nc4c(C)cccc4[nH]3)cc2)cc1` (centres undefined), the growth inhibition in assay [1] was 13%; in assay [4], 94% (active). For the same compound, the results for the inhibition in assay [2] and in assay [3] were 18% and -5%, respectively. Besides, the outcome in assay [5], in assay [6], in assay [7] and in assay [8] was inactive.
With `Fc1ccc2ncc(Cl)c(CCN3CCC(NCc4cc5c(cn4)OCCO5)CC3)c2c1`, the figures for the growth inhibition in assay [1] and in assay [4] were 20% and 93% (active), respectively. Also, the inhibition in assay [2] is 24%; in assay [3] it was -4%. Moreover, the outcome in assay [5], in assay [6], in assay [7] and in assay [8] was inactive.
For the compound `Cn1nc(-c2ccc(CN[C@@H]3CCc4ccc(O)cc43)cc2)c2cnc(NCCCN3CCCC3)nc21`, the growth inhibition is 61% (active) in assay [1] and 101% (active) in assay [4]. The inhibition in assay [2] was 8%; in assay [3], 2%. Further, the result in assay [5], in assay [6], in assay [7] and in assay [8] was inactive.
Regarding `N#Cc1cccc(NC(=O)Nc2ccc(-c3cccc(-c4nc5ccc(F)cc5[nH]4)c3)cc2)c1`, the growth inhibition was 100% (active) in assay [1] and 102% (active) in assay [4]. The inhibition is 64% (active) in assay [2] and 4% in assay [3]. For the same compound, the outcome in assay [5], in assay [6], in assay [7] and in assay [8] was inactive.
`COc1ccc(C2C(C(=O)Nc3ccccc3)=C(C)Nc3c(C(=O)Nc4ccccc4)cnn32)cc1` (centres undefined): the figures for the growth inhibition in assay [1] and in assay [4] were 66% (active) and 85% (active), respectively. Also, the figures for the inhibition in assay [2] and in assay [3] were 13% and -1%, respectively. The result in assay [5], in assay [6], in assay [7] and in assay [8] was inactive.
As for `Cc1ccc(CN2CCN(Cc3cccc(NC(=O)c4cccs4)c3)CC2)cc1C`, the growth inhibition in assay [1] is 68% (active); in assay [4], 96% (active). Further, the inhibition was 41% in assay [2] and 2% in assay [3]. The result in assay [5], in assay [6], in assay [7] and in assay [8] was inactive.
Take `CC(C)(C)NC(=O)COC(=O)c1c2c(nc3ccccc13)C(=Cc1ccc3c(c1)OCO3)CCC2`: the growth inhibition in assay [1] is 82% (active); in assay [4], 90% (active). The inhibition in assay [2] is 7%; in assay [3], -4%. The result in assay [5], in assay [6], in assay [7] and in assay [8] was inactive.
`O=C(Nc1cccc(C(F)(F)F)c1)N1CCOC(CCN2CCC3(CCc4ccccc43)CC2)(c2ccc(Cl)c(Cl)c2)C1` (centres undefined): the growth inhibition in assay [1] is 70% (active); in assay [4], 99% (active). Moreover, the inhibition in assay [2] was 31%; in assay [3], 0%. Further, the result in assay [5], in assay [6], in assay [7] and in assay [8] was inactive.
On to `O=C(Nc1ccc(-c2cccc(-c3nc4ccc(C(F)(F)F)cc4[nH]3)c2)cc1)c1cccnc1`, for which the growth inhibition in assay [1] is 24%; in assay [4], 100% (active). Besides, the inhibition is 74% (active) in assay [2] and -5% in assay [3]. The result in assay [5], in assay [6], in assay [7] and in assay [8] was inactive.
In the case of `CCc1cc2c(N)nc(N)nc2nc1-c1ccccc1`, the results for the growth inhibition in assay [1] and in assay [4] were -1% and 91% (active), respectively. The inhibition is 18% in assay [2] and 6% in assay [3]. The result in assay [5], in assay [6], in assay [7] and in assay [8] was inactive.
Consider `O=C(NC1CCCCC1)N(Cc1cccc(-c2ccc(CNC3CCCC3)cc2)c1)C1CCN(Cc2ccccc2)CC1`, for which the growth inhibition in assay [1] is 89% (active); in assay [4] it was 98% (active). The inhibition was 37% in assay [2] and -2% in assay [3]. Besides, the result in assay [5], in assay [6], in assay [7] and in assay [8] was inactive.
Regarding `COc1ccc(CNCc2ccc(F)cc2)cc1-c1ccc(OC)c(S(=O)(=O)NCCN2CCCC2)c1`, the figures for the growth inhibition in assay [1] and in assay [4] were 88% (active) and 101% (active), respectively. Besides, the inhibition was 24% in assay [2] and 5% in assay [3]. The outcome in assay [5], in assay [6], in assay [7] and in assay [8] was inactive.

These data come from PubChem BioAssay.
